# FXN GAA850 act: FXN promoter activators, primary screen, cell-based, luciferase luminescence, HEK293 lucGAA850; HEK293 lucGAA850 FXN promoter luciferase reporter, 24 h; percent of 10 µM SAHA response; activation, % at 6 µM; 360,000 tested, 0.56% active;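 active = activation above the average of all compounds screened plus 3 SD, cutoff fixed separately per campaign, cut at about 7.5% in these data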;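 note: 0% = DMSO wells and 100% = 10 µM SAHA wells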
# Wnt act: Wnt/beta-catenin pathway activators, primary screen, cell-based, plate reader, single point; Wnt/beta-catenin reporter cell assay, activator; activation, % at 9.35 µM; 300,000 tested, 1.2% active; in the data active = activation above about 30%, passing the limit was not always enough; inconclusive = no clear call, values can overlap the other calls;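 note: 0% = neutral control wells and 100% = positive control wells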
# MITF TRPM1 HTS: activators of MITF-driven TRPM1 promoter reporter, primary screen, cell-based, SK-MEL-5, luciferase, single point; SK-MEL-5 TRPM1-promoter luciferase, 24 h; % of positive control, neutral wells = 0; activation, % at 12.5 µM; 300,000 tested, 0.75% active; AID 588334, 2011;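 active = mean activation of at least 80% with every replicate also reaching 80%; inconclusive = mean reaches 80% but some replicate falls short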;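 note: 0% = neutral control wells and 100% = parthenolide positive control wells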
# esBAF inh: Bmi1 luciferase reporter increase in mESCs, primary screen, esBAF inhibitor project, mouse ES cells, Bmi1 luciferase knock-in, single point; 24 h; 100% = twice the neutral-well signal; reporter increase, % at 12.5 µM; 350,000 tested, 2% active; AID 602393, 2012; in the data active = activation above about 40%; inconclusive = no clear call, values can overlap the other calls;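 note: 0% = median of the plate's neutral control wells and 100% = double that signal; a rise in the Bmi1 reporter signal indicates esBAF inhibition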
# * hit, by the source's call; u = inconclusive; x = not tested or not shown; ! = repeats disagree. Most compounds without a hit are left out; they make up all but 2.8% or so of the library.
SMILES,FXN GAA850 act,Wnt act,MITF TRPM1 HTS,esBAF inh
COc1ccc(-c2cc(C(=O)N3CCCCC3)no2)cc1OC,5,-4,61,59*
COc1ccc2c(c1)-c1nc(NC(=O)c3ccco3)sc1CC2,7,64*,85*,x
CCc1ccc(NC(=O)Nc2cccc(OC)c2)cc1,4,-4,51,62*
O=C(c1ccccc1-c1nc(-c2ccc(Cl)cc2)no1)N1CCCC1,1,17,21,33
COc1cc2ccccc2cc1C(=O)NCC(c1cccs1)N(C)C (centres undefined),3,28,123*,x
O=C(NC1CCCCC1)C(c1cccs1)N(C(=O)c1ccco1)c1ccc2c(c1)OCCO2 (centres undefined),-2,0,-1,78*
O=C(Nc1ccccc1)OCCCc1ccccc1,5,u,56,57*
N/C(=N\OC(=O)COc1ccc(Cl)cc1Br)c1ccncc1,4,45*,92*,x
O=C(NC(=S)Nc1ccc(N2CCCCC2)cc1)c1ccco1,4,28,110*,31
CC(=O)c1cccc(NC(=S)NC(=O)c2ccc(Cl)cc2)c1,5,18,97*,x
COCC#Cc1ccc2c(c1)O[C@@H](CN(C)CC1CC1)[C@@H](C)CN([C@@H](C)CO)S2(=O)=O,x,x,x,3
Cc1ccc(C2CC(c3cccs3)=NN2C(=O)CCl)cc1 (centres undefined),-11,18,-52,62*
CN1CCN(C(=O)C[C@H]2CC[C@H](NC(=O)c3ccc4c(c3)OCO4)[C@@H](CO)O2)CC1,x,x,x,-2
CC(C)(C)OC(=O)C[C@@H]1C/C=C\C[C@@H](CC(=O)N[C@H](CO)Cc2ccccc2)C(=O)N2CCC[C@@H]2COC1=O,0,56*,1,2
COc1ccc(-c2csc(Nc3ncccn3)n2)cc1C,4,38*,73,u
COc1ccc(-c2cc(C(=O)N3CCCC3)no2)cc1OC,3,20,36,67*
Cc1ccccc1NC(=O)Nc1ccc2c(c1)CCC2,4,-1,75,72*
CCOC(=O)c1ccc(Nc2ncnc3nc[nH]c23)cc1,-1,56*,121*,27
CCN(CC)CCN(C(=O)c1ccc2ncsc2c1)c1nc2cc3c(cc2s1)OCO3,6,21,19,55*
Nc1ccc(-c2nc3ccccc3s2)cn1,4,38*,39,13
COc1ccc(N=Cc2c(OC)ccc3ccccc23)cc1,0,1,x,x
O=C(CSc1ccccn1)Nc1ccc2c(c1)CCC2,1,x,110*,77*
O=C(CN1C(=O)S/C(=C\C=C\c2ccccc2)C1=O)Nc1ccccc1C(=O)O,0,2,5,x
COc1ccc(C(=O)Nc2cccc(-c3ccc(N4CCOCC4)nn3)c2)cc1,-1,19,90*,45*
COc1ccccc1C1CC(c2cccs2)=Nc2ccccc2S1 (centres undefined),7,41*,3,53*
SMILES,FXN GAA850 act,Wnt act,MITF TRPM1 HTS,esBAF inh
COc1c(CC=C(C)C)c(O)cc2oc(=O)c3c4ccc(O)cc4oc3c12,0,x,x,7
C[C@H](CO)N1C[C@H](C)[C@@H](CN(C)S(=O)(=O)c2ccc(Cl)cc2)OCCCC[C@H](C)Oc2ccc(N(C)C)cc2C1=O,x,x,x,-5
Cc1cc(-c2nc3ccccc3s2)ccc1N,0,-2,x,x
N#C/C(=C\c1c[nH]c2ccccc12)C(=O)NC1CC1,5,8,x,71*
O=C(N/N=C/c1ccc(N2CCOCC2)cc1)c1ccccn1,5,36*,67,x
C[C@H](CO)N1C[C@H](C)[C@@H](CN(C)S(=O)(=O)CC(F)(F)F)OCc2ccccc2-c2ccccc2C1=O,x,x,x,-3
Cc1nn2cc(-c3cccc(Cl)c3)cnc2c1Cl,2,-1,25,79*
CC(=O)N(C)C[C@H]1Oc2cc(C#Cc3ccncc3)ccc2S(=O)(=O)N([C@@H](C)CO)C[C@@H]1C,x,x,x,2
Nc1cc2c(cc1Br)-c1ccccc1C2=NO,5,34*,16,63*
O=C1/C(=C/c2cccs2)SC(=S)N1CCC(=O)N1CCCCC1CCO (centres undefined),1,9,35,60*
COc1ccc(NC(=O)N(C)C[C@@H]2Oc3c(NC(=O)c4nc5ccccc5s4)cccc3C(=O)N([C@H](C)CO)C[C@@H]2C)cc1,x,x,x,4
CCCc1ccc(OCc2ccc(C(=O)OC)o2)c(OC)c1,3,19,34,43*
CC(=O)N(C)C[C@@H]1Oc2ncc(-c3ccc(C(=O)N(C)C)cc3)cc2C(=O)N([C@@H](C)CO)C[C@H]1C,x,x,x,-3
C[C@H](NC(=O)C[C@H]1CC[C@@H](NC(=O)C2CCOCC2)[C@H](CO)O1)c1ccccc1,x,x,x,-6
Cc1cc(/C=C(\C#N)C(=O)Nc2ccccc2)c(C)n1-c1cccnc1,6,-5,56,x
COc1ccc(C(CC(=O)Nc2nccs2)C(C)C)cc1 (centres undefined),-1,0,-9,-7
CCC(=O)Nc1ccc2c(c1)OC[C@@H](C)N(CCc1ccccc1)C[C@@H](C)[C@@H](OC)CN(C)C2=O,x,x,x,-10
c1ccc(-c2nc(-c3ccco3)cs2)nc1,2,3,91*,34
CC1CCc2sc(C(=O)N3CCC(C(N)=O)CC3)cc2C1 (centres undefined),0,36*,x,34
COc1cc2cc(CN(CCc3ccccc3C)C(=S)NCCCN3CCOCC3)c(=O)[nH]c2cc1OC,-6,50*,10,x
CC(=O)Nc1ccc(NC(=S)NC(=O)/C=C/c2ccco2)cc1,1,3,x,-2
O=C(Nc1ccc2c(c1)CCC2)Nc1ccc(F)cc1F,4,41*,79,71*
O=C(COc1cc(F)ccc1[N+](=O)[O-])N1N=C(c2cccs2)CC1c1ccco1 (centres undefined),2,5,22,19
C[C@@H]1CN([C@@H](C)CO)C(=O)c2cc(C#CC3CC3)cnc2O[C@@H]1CN(C)C(=O)Nc1ccccc1,x,x,x,2
O=C(Nc1ccc(NC(=O)c2ccccc2Cl)nc1)c1ccco1,2,9,55,54*
SMILES,FXN GAA850 act,Wnt act,MITF TRPM1 HTS,esBAF inh
Cc1ccc(CNC(=O)NCc2ccccc2)cc1,2,7,13,x
CNC[C@@H]1Oc2cc(-c3ccccc3F)ccc2S(=O)(=O)N([C@@H](C)CO)C[C@@H]1C,x,x,x,1
Cc1ccc(NC(=O)c2cc3ccccc3o2)cc1Cl,3,-2,104*,u
CC1=NN(C(N)=S)C(=O)C1N=Nc1ccc(F)cc1 (centres undefined),2,21,63,68*
COc1ccc(S(=O)(=O)N[C@H]2CC[C@H](CC(=O)NCc3ccccc3F)O[C@H]2CO)cc1,x,x,x,2
CCOc1ccc(NC(=O)NC2CC(=O)N(c3ccc(OC)cc3)C2)cc1 (centres undefined),3,42*,1,-5
CCc1ccccc1NC(=O)NC1CCCCC1,2,x,-7,-7
Cc1noc(C)c1NC(=O)Nc1ccc2c(c1)C(=O)N([C@H](C)CO)C[C@@H](C)[C@H](CN(C)S(=O)(=O)c1ccccc1)O2,x,x,x,-3
Cc1[nH]nc(N)c1N=Nc1ccc(Br)cc1,x,8,x,x
COc1ccccc1NC(=O)N(C)C[C@H]1Oc2cc(Br)ccc2S(=O)(=O)N([C@@H](C)CO)C[C@@H]1C,x,x,x,-3
Cc1ccc2oc(-c3ccc(NC(=O)CC(C)C)cc3)nc2c1,6,16,101*,50*
CC(=O)N1CCN(c2ccc(NC(=O)c3cc4ccccc4o3)cc2)CC1,2,3,8,4
